Screening data deposited in PubChem BioAssay by several laboratories.
An excerpt weighted towards active compounds, which were near 1.1% of everything screened.
BJeLR viability: MLPCN primary cell-based screen for lethality selective to Ras in HRASV12 cells | AID 1554, 2009 | inhibition, % (test concentration not listed) | 300,000 compounds, 0.17% hits | BJeLR (HRASV12) viability, CellTiter-Glo ATP luminescence, 48 h; in the data active means inhibition above about 50%
PrP UTR inh: inhibition of PrP 5' UTR reporter expression | cell-based PrP 5' UTR mRNA reporter, plate reader | inhibition, % (concentration not given with the values) | 340,000 compounds, 0.35% hits | AID 488862, 2010; in the data active means inhibition above about 52%; further: 0 = median of the neutral control wells
MazF activator: activators of E. coli MazEF toxin-antitoxin RNase, primary screen, biochemical, fluorescence, uHTS | Endoribonuclease toxin MazF (Escherichia coli (strain K12)), P0AE70 | FAM/BHQ RNA-DNA oligo cleavage fluorescence, 5 h | activation, % at 20 µM | 350,000 compounds, 0.32% hits; in the data active means activation above about 50%
PrPC surface inh: inhibitors of human cell surface prion protein PrPC, primary screen, cell-based, TR-FRET. Major prion protein (Homo sapiens), P04156. 370,000 compounds, 0.43% hits. inhibition, % at 13.8 µM. AID 720596, 2013. TR-FRET read-out; in the data active means inhibition above about 24%; further: 0% = median of the test wells and 100% = reference compound wells
PrP 5UTR single: prion 5' UTR mRNA inhibition, cherry-pick retest; 1,100 compounds, 48% hits; inhibition, % at 2.5 µM; shares compounds with PrP UTR inh; cell-based prion protein 5' UTR reporter, plate reader; in the data active means inhibition above about 54%
PrPC confirm: confirmation of inhibitors of cell surface human prion protein, confirmation, cell-based, TR-FRET; shares compounds with PrPC surface inh; 1,500 compounds, 65% hits; inhibition, % at 13.8 µM; cell surface PrPC level; AID 743200, 2013; in the data active means inhibition above about 25%
LD9 tox: cytotoxicity in LD9 cells, cytotoxicity control for cell surface PrPc inhibitor project, cell-based, luminescence, high throughput. inhibition, % at 13.8 µM. shares compounds with PrPC surface inh. 1,500 compounds, 29% hits. luminescence viability; in the data active means inhibition above about 9.5%
* = called active by the depositor; · = no result given.

SMILES	BJeLR viability	PrP UTR inh	MazF activator	PrPC surface inh	PrP 5UTR single	PrPC confirm	LD9 tox
C#CCNC(=O)C[C@H]1C[C@@]2(C(=O)OC)C(=C[C@H](C3CCCC3)O[C@@H]2C)N(Cc2ccccc2)C1=O	·	·	·	4	·	·	·
CCOC(CCn1ccc(O)c(Cc2ccc(Cl)cc2)c1=O)OCC	1	5	6	35*	·	11	-1
Cc1[nH]nc(C(F)(F)F)c1N=NN1CCOCC1	·	-14	10	31*	·	40*	65*
COc1ccc(NC(=O)c2cc(-c3cc(Cl)ccc3OC)n[nH]2)cc1OC	·	·	·	19	·	·	·
O=C1NC2C(=CC(O)C(O)C2O)c2cc3c(c(O)c21)OCO3 (stereo not drawn)	·	88*	5	89*	95*	97*	55*
Nc1nc(F)nc2c1ncn2[C@@H]1O[C@H](CO)[C@@H](O)[C@@H]1O	11	-33	-2	2	·	·	·
CC(=O)O[C@H]1C(=O)[C@@]2(C)[C@H]([C@H](OC(=O)c3ccccc3)[C@]3(O)C[C@H](OC(=O)[C@H](O)C(NC(=O)c4ccccc4)c4ccccc4)C(C)=C1C3(C)C)[C@]1(OC(C)=O)CO[C@@H]1C[C@@H]2O (stereo partly drawn)	40	70*	11	31*	88*	27*	8
NC1=C(Cl)C(=O)c2ccc(S(N)(=O)=O)cc2C1=O	·	96*	4	34*	96*	44*	98*
CC/C=C/CC(=O)N[C@@H](c1ccccc1)[C@@H](O)C(=O)O[C@H]1C[C@@]2(O)[C@@H](OC(=O)c3ccccc3)C3[C@](C)(C(=O)[C@H](OC(C)=O)C(=C1C)C2(C)C)[C@@H](O)C[C@H]1OC[C@@]31OC(C)=O (stereo partly drawn)	30	59*	14	26*	85*	23	-2
CCOCCCNC(=O)c1cc(Cl)c(NC(=O)C2=C(C)OCCS2)cc1OC	3	-2	6	4	·	·	·
COc1ccc(C2C(C(=O)Nc3c(C)cccc3C)CCC(=O)N2c2ccc(OC)cc2)cc1 (stereo not drawn)	·	·	·	-2	·	·	·
Cc1ccc(C(=O)n2c(N)nc3ccccc32)cc1	34	74*	1	25*	55*	-3	3
CC(=O)O[C@H]1C(=O)[C@@]2(C)[C@H]([C@H](OC(=O)c3ccccc3)[C@]3(O)C[C@H](OC(=O)[C@H](O)[C@@H](NC(=O)c4ccccc4)c4ccccc4)C(C)=C1C3(C)C)[C@]1(OC(C)=O)CO[C@@H]1C[C@@H]2O	·	55*	7	35*	88*	24	3
O=C(Nc1ccc(F)cc1)OCc1cn(Cc2cc(F)ccc2F)nn1	·	·	·	-2	·	·	·
CCc1nc(SCC(=O)NNC(=O)C(C)C)c2ccccc2n1	-14	-5	-4	104*	·	114*	-8
CC(C)CCCCCCCCCCCCC(=O)NCC(=O)NC1C(C)OC(Nc2ncnc3nc[nH]c23)C(O)C1O (stereo not drawn)	·	75*	-76	25*	77*	79*	33*
CCCCNC1=CC(=O)C(=O)c2ccccc21	11	-32	-23	-32	·	·	·
CN(C)c1ccc(CC(=O)N2CCCC(c3cc(C(=O)Nc4ccc(F)c(Cl)c4)no3)C2)cc1 (stereo not drawn)	·	·	·	27*	·	19	9
O=C(/C=C(\Nc1ccc(F)cc1)c1ccccc1)c1ccccc1	·	·	·	0	·	·	·
COc1ccc(Oc2cnn(-c3ccccc3)c(=O)c2Br)cc1	-1	-16	8	27*	·	36*	-5
OC(c1cccc(OCc2ccccc2)c1)c1nnc(-c2ccccc2)o1 (stereo not drawn)	0	-16	-13	4	·	·	·
COc1ccc(CNC(=O)c2c(O)c3cc(OC)c(OC)cc3[nH]c2=O)cc1OC	-2	-12	14	-6	·	·	·
O=Cc1ccc(Sc2nnc(-c3ccccc3)o2)c([N+](=O)[O-])c1	-7	-14	2	·	·	·	·
C=CCn1c(=O)/c(=C/c2ccc(C)o2)s/c1=C(/C#N)C(=O)c1ccccc1	-9	0	-153	-1	·	·	·
Cc1cccc2cc(C#N)c(SCC(=O)N3CC(=O)Nc4ccccc43)nc12	54*	64*	38	29*	81*	70*	16*
SMILES	BJeLR viability	PrP UTR inh	MazF activator	PrPC surface inh	PrP 5UTR single	PrPC confirm	LD9 tox
O=C1NC2C(O)C(O)C(O)C(O)C2c2cc3c(c(O)c21)OCO3 (stereo not drawn)	·	61*	-3	90*	83*	100*	32*
CN1CCc2c(sc3c2C(=O)NC(c2ccccc2)N3)C1 (stereo not drawn)	3	-36	-70	-8	·	·	·
CCC1=C(OC(=O)N(CC)CC)N2C(=O)OC(=NCc3ccccc3)[C@]2(C)[C@H]2C1=CC[C@H]1C(=O)N(c3ccccc3)C(=O)[C@H]12	3	4	-3	6	·	·	·
CC(=O)c1c(C)[nH]c(C(=O)CSc2nnc(N)s2)c1C	-4	55*	-6	30*	1	30*	-2
NCCCNc1nc(N)c([N+](=O)[O-])c(NC2CCCCC2)n1	5	-64	5	66*	·	79*	25*
COCCNC(=S)N1C[C@H]2CON(C)[C@H]2C[C@H]1c1ccccc1Br	·	·	·	5	·	·	·
COc1ccc(C[C@H]2NC[C@H](O)[C@H]2OC(C)=O)cc1	82*	92*	4	89*	96*	102*	47*
Nc1nc(F)nc2c1ncn2[C@@H]1O[C@H](CO)[C@@H](O)[C@H]1O	97*	94*	6	45*	94*	44*	54*
O=C(/C=C/c1ccco1)Nc1cc(Cl)ccc1C(=O)O	-1	-18	-2	-7	·	·	·
Cc1cc(N2CCN(CC(C)(C)O)C[C@@H]2C)ccc1N1CCN(CC(C)(C)O)[C@H](C)C1	·	·	·	-1	·	·	·
Cc1oc(/N=C/c2ccccc2)c(C#N)c1C	0	-6	1	4	·	·	·
